Eight molecules from PubChem BioAssay (NCATS) can be followed below.

Molecules are shown by their SMILES. Several values for one entry are separate records, joined by “and”; a condition that tells them apart may be missing. Identical values can stand only once. Values without a mark were called inactive. Inconclusive results are not listed. Activity calls are given as the source filed them. Unless noted, the call rests on the fitted dose curve; in most records, active means well fitted curve in the direction sought with a large enough effect; inconclusive means small, poorly fitted or top-dose-only effect, or another doubt; inactive means no such curve, though single readings can be large; an effect the other way counts as inactive or inconclusive.

Assay [1] concerns the target Arylsulfatase A (Homo sapiens) (UniProt P15289). The assay can be described thus: qHTS screen for enhancers of Arylsulfatase A (ASA1): LOPAC Validation Assay (AID 720538). Further: 0% is about no effect. In outline:
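First, ASA-I179S fibroblasts from an MLD patient adhered for 6 hrs. Next, compounds were added for 48h. Then pNCS substrate (0.5mM final) with lysis buffer reacted 14h at room temperature before NaOH stop and fluorescence measurement.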
In general terms: In qHTS, concentration-response curves come from the screen itself.

Assay [2] can be described thus: qHTS for compounds that reverse cellular toxicity of Amyloid beta (A-beta) peptide in yeast: LOPAC Validation Assay (AID 720559).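 Further: plate controls were DMSO for no effect and equimolar ferric chloride plus clioquinol rescue for full effect.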 An outline of the steps: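 Activity is expressed relative to DMSO and an equimolar ferric chloride/clioquinol mix. Compounds were pinned into medium with A-beta-expressing yeast, grown 48 hr at 30 C, then read by absorbance at 600 nm.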

Assay [3] is described as follows: qHTS for Activators of Parkin Expression: LOPAC Validation Assay (NLuc Reporter) (AID 720572;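 further: 0% = DMSO and 100% = positive control compound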). In outline: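 Neuronal cells with a Parkin promoter-driven FLuc/NLuc coincidence reporter were treated 24 h at 37 C in 7-point dose response (LOPAC). NLuc luminescence read after FLuc; signals normalized to DMSO and positive control (100%).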
Assay [4] is described as follows: qHTS for Activators of Parkin Expression: LOPAC Validation Assay (FLuc Reporter) (AID 720573;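 further: 0% = DMSO and 100% = positive control compounds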). An outline of the steps: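 A neuronal cell line harbouring FLuc and NLuc reporters behind the Parkin promoter was exposed to compounds for 24 h. Firefly luciferase signal, measured after 10 min with detection reagent, was scaled to DMSO and positive-control wells.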
The target of assay [5] is T1, Hexokinase-4 (Homo sapiens) + Glucokinase regulatory protein (Homo sapiens) (UniProt P35557+Q14397). As to the kind of experiment: qHTS assay for inhibitors of recombinant human GCK-GKRP interaction: Diaphorase-coupled assay (AID 743205). An outline of the steps: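 Inhibitors of the GCK–GKRP complex relieve GKRP suppression of GCK, detected through a G6PDH–diaphorase cascade reducing resazurin. Human GST-GCK and FLAG-GKRP are used at 10 nM with 5 mM glucose and 0.4 mM ATP.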

The target in assay [6] is T1, Hexokinase-4 (Homo sapiens) + Glucokinase regulatory protein (Homo sapiens). The assay can be described thus: qHTS assay for inhibitors of recombinant human GCK-GKRP interaction: ADP-Glo assay (AID 743206).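 Further: plate controls were DMSO plus enzyme for no effect and no enzyme for full effect.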 In outline: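 GST-GCK and FLAG-GKRP (15 nM each in the dispensed mix, with 2 uM S6P) react with 0.4 mM ATP and 5 mM glucose (final) in Hepes pH 7.6 for 60 min at room temperature. ADP is measured by ADP-Glo luminescence.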

Assay [7] shares this target. The assay can be described thus: qHTS assay for inhibitors of recombinant human GCK-GKRP interaction: HTRF assay (AID 743207).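 Further: 0% = DMSO with GCK present and -100% = DMSO wells lacking GCK.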 In outline:
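Steps: dispense GCK–GKRP complex (5 nM each, GST- and FLAG-tagged) with 2 uM S6P; pin in compounds; add XL665/Eu-cryptate-labelled antibodies; incubate 60 min at room temperature; read time-resolved FRET at 665 and 615 nm.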

The target in assay [8] is Tumor necrosis factor (Homo sapiens) (UniProt P01375). The assay can be described thus: qHTS assay to identify small molecules that stimulate Tumor Necrosis Factor-alpha (TNF-alpha) secretion (AID 651757; active means well fitted curve in the direction sought with a large enough effect in the signal ratio; the % refers to the signal ratio; further: 0% is about no effect). An outline of the steps:
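THP-1 cells (3000/well) exposed to compounds 17 hrs at 37 C. Secreted TNF-alpha detected by HTRF with cryptate- and XL665-labeled anti-TNF-alpha antibodies after 3 hr at room temperature.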

The nature of assay [9]: qHTS assay to identify small molecules that stimulate interleukin-8 (IL-8) secretion (AID 651758; active means well fitted activation curve with a large enough effect in the signal ratio; the % refers to the signal ratio; further: 0% is about no effect). An outline of the steps: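 THP-1 cells (2000/well) exposed to compound 16 h at 37 C; secreted IL-8 then detected by HTRF with cryptate- and XL665-labelled anti-IL-8 antibody pair after 1-3 h at room temperature.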
The nature of assay [10]: qHTS assay for environmental chemicals that activate the Aryl hydrocarbon Receptor (AhR) signaling pathway (AID 651777). Further: nearly all actives have a fitted effect of over 15% in size. Further: potency means the concentration at half of the fitted maximal effect. On activation: % of control where 0% means no effect. The following applies: 1A2-DRE human hepatoma cells, luciferase, 24 h; activation: active compounds read high. In outline:
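Measured luciferase activity, read 30 min after One-Glo addition at room temperature, from human hepatoma cells bearing a dioxin response element–CYP1A2 promoter reporter and exposed to compound for 24 hr at 37 C.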

The target of assay [11] is Peroxisome proliferator-activated receptor alpha (Homo sapiens) (UniProt Q07869). The assay can be described thus: qHTS assay for small molecule agonists of the peroxisome proliferator-activated receptor alpha (PPARalpha) signaling pathway (AID 651778). Further: % of control where 0% means no effect. To be noted: PathHunter PPARalpha complementation, chemiluminescence, 6 h; active compounds read high. An outline of the steps: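 Enzyme-fragment complementation assay in which ligand-bound PPARalpha translocates and forms an active enzyme that generates chemiluminescence. Cells were plated overnight, exposed to compound for 6 hr at 37 C, and then given detection reagent for 60 min at room temperature.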

Assay [12] addresses Nuclear receptor ROR-gamma (Homo sapiens) (UniProt P51449). The assay can be described thus: qHTS assay for small molecule antagonists of the retinoid-related orphan receptor gamma (ROR-gamma) signaling pathway (AID 651802).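 Further: luciferase reporter luminescence driven by ROR response element; series mostly up to about 92 µM; on the % scale 0 is the no-effect control and ±100 the full control effect; nearly all actives have a fitted effect of over 60% in size.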 In outline: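 CHO cells with TET-inducible ROR-gamma and RORE-luciferase reporter, dosed then doxycycline-induced. After 16 h at 37C, One-Glo luminescence read; decreased signal indicates antagonism.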

Assay [13] in a line: qHTS assay for small molecule antagonists of the retinoid-related orphan receptor gamma (ROR-gamma) signaling pathway - cell viability counter screen (AID 720652; active means well fitted curve in the direction sought with a large enough effect in the repeat runs; an effect the other way counts as inactive or inconclusive;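 further: series mostly up to about 92 µM; compound exposure lasted 16 hr before ATP read; on the % scale 0 is the no-effect control and ±100 the full control effect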). An outline of the steps:
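CHO cells carrying TET-inducible ROR and RORE-luciferase reporter, plated 5 hr, then dosed with compound plus doxycycline. After 16 hr at 37 C, viability read as intracellular ATP by CellTiter-Glo luminescence.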

A short description of assay [14]: qHTS Assay for Identifying Gametocytocidal Compounds (AID 743244).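 Further: on the % scale 0 is the no-effect control and ±100 the full control effect; actives lower the fluorescent signal which means gametocytes are killed.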 To be noted: P. falciparum 3D7 stage III-V gametocytes, alamarBlue, 72 h; max response: active compounds read low. An outline of the steps:
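Viability read-out was resazurin reduction (alamarBlue, 24 h) measured at Ex 525/Em 598 nm. Beforehand, late-stage (III-V) 3D7 P. falciparum gametocytes at 20,000 cells/well were incubated with compound 72 h at 37C under 5% CO2.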

The nature of assay [15]: qHTS assay for small molecule disruptors of the mitochondrial membrane potential - 1 hr assay (AID 651754; calls by dose curve; further: potency means the concentration at half of the fitted maximal effect; nearly all actives have a fitted effect of over 35% in size). In outline:
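HepG2 cells, attached overnight, were exposed to compound for 1 hr at 37C, then stained 30 min with a potentiometric dye. Ratio of red aggregate (590nm) to green monomer (535nm) fluorescence reports membrane potential; collapse shifts signal toward green.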

Assay [16] is described as follows: qHTS assay for small molecule disruptors of the mitochondrial membrane potential - 5 hr assay (AID 651755; calls by dose curve; further: potency means the concentration at half of the fitted maximal effect; nearly all actives have a fitted effect of over 40% in size). An outline of the steps:
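HepG2 cells (2,000/well), attached overnight, exposed to compound 5 hr at 37C, then Mito-MPS dye 30 min. Fluorescence read for monomers (490/535 nm) and aggregates (540/590 nm).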

Assay [17] is described as follows: qHTS assay for small molecule agonists of the antioxidant response element (ARE) signaling pathway measured by Nrf2-dependant transcriptional activity (AID 720636; active means well fitted curve in the direction sought with a large enough effect in the repeat runs; an effect the other way counts as inactive or inconclusive;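 further: HepG2 cells with an ARE-driven luciferase reporter; % of control where 0% means no effect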). In outline: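 In HepG2 cells engineered with an Nrf2-responsive luciferase gene, ARE induction was quantified as luminescence after 16 hr compound treatment at 37 C.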
Assay [18] in a line: qHTS assay for small molecule agonists of the antioxidant response element (ARE) signaling pathway measured by Nrf2-dependant transcriptional activity - cell viability counter screen (AID 720653; active means well fitted curve in the direction sought with a large enough effect in the repeat runs; an effect the other way counts as inactive or inconclusive; further: on the % scale 0 is the no-effect control and ±100 the full control effect). To be noted: ARE-bla HepG2 viability, CellTiter-Glo ATP luminescence, 16 h; max response: active compounds read low. In outline: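 ARE-bla HepG2 cells treated with compounds for 16 h at 37C; this counter screen measures viability as intracellular ATP by CellTiter-Glo luminescence after 30 min at room temperature.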

Assay [19] has as its target Tyrosine-protein kinase Yes (Homo sapiens) (UniProt P07947). As to the kind of experiment: qHTS for small molecule inhibitors of Yes1 kinase: Primary Screen (AID 686947). Further: potency means the concentration at half of the fitted maximal effect; nearly all actives have a fitted effect of over 60% in size. In outline:
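Yes1 (4 nM) preincubated 20 min with compound, then 60 min room-temperature reaction with 0.1 mM ATP and 0.3 mg/mL poly(E4Y) in pH 7.5 Tris, 10 mM MgCl2. ADP measured by ADP-Glo luminescence, normalised to enzyme/no-enzyme controls.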

Assay [20] in a line: qHTS for small molecule inhibitors of Yes1 kinase: Counter Assay (AID 686950).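 Further: no kinase present so only ADP-Glo detection of a fixed ADP amount is tested; luminescence from ADP-Glo reporting ADP in a fixed ATP and ADP mixture; series mostly up to about 77 µM; 0% = DMSO wells with ATP plus ADP and -100% = ATP-only wells without ADP.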 In outline:
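Enzyme-free detection counter-screen: compounds preincubated 20 min in buffer, then 0.08 mM ATP plus 0.02 mM ADP added for 60 min at room temperature; ADP-Glo luminescence. Buffer 50 mM Tris pH 7.5, 10 mM MgCl2, 150 mM NaCl; normalized to ATP+ADP and ATP-only controls.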

Chain of Tumor necrosis factor (Homo sapiens) (P01375 whole entry, looked up): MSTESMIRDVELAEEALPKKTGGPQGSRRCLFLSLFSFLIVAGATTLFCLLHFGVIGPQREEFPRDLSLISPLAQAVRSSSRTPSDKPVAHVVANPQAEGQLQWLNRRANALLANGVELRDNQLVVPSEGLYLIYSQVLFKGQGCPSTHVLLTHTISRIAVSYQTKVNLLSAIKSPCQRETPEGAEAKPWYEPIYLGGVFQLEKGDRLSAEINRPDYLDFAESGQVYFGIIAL
Chain of Peroxisome proliferator-activated receptor alpha (Homo sapiens) (Q07869 whole entry, looked up, the tested form may be a part): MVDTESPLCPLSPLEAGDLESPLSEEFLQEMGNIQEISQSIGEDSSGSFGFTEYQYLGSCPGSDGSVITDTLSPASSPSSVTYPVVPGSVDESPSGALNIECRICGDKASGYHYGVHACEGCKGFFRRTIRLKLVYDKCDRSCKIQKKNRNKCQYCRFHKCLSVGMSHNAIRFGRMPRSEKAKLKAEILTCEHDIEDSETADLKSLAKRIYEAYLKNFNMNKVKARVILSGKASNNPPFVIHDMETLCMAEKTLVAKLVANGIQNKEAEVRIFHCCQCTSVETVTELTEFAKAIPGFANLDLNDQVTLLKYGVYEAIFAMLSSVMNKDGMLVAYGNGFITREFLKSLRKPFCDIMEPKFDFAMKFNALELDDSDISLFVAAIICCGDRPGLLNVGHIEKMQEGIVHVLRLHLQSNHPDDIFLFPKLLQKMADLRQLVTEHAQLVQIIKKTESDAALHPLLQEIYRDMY
Chain of Arylsulfatase A (Homo sapiens) (P15289 whole entry, looked up): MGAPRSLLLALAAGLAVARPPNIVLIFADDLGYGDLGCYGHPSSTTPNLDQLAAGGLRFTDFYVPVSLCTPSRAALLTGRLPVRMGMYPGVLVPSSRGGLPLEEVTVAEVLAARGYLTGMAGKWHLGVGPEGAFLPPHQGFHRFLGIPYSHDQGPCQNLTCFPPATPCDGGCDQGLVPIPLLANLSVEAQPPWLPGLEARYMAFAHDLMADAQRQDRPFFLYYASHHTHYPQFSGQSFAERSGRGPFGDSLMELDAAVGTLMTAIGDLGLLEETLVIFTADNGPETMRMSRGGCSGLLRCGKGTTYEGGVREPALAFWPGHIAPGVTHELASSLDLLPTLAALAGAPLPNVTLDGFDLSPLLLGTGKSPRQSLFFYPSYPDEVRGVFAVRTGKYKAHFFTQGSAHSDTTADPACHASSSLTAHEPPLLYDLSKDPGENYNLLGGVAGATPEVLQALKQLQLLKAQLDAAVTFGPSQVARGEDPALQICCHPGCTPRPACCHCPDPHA
T1 sequence (P35557 whole entry, looked up): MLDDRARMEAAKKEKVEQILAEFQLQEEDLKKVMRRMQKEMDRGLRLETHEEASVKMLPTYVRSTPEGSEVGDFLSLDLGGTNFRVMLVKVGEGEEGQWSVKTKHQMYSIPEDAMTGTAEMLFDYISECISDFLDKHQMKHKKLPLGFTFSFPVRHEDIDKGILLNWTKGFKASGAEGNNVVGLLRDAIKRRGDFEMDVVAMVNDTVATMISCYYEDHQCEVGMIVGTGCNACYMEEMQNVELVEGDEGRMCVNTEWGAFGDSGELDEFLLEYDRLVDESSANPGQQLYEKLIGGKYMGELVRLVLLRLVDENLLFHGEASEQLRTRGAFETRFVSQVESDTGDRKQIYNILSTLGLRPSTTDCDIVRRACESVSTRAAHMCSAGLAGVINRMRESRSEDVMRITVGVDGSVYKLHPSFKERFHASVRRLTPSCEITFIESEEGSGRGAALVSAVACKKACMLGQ
T1 sequence (Q14397 whole entry, looked up): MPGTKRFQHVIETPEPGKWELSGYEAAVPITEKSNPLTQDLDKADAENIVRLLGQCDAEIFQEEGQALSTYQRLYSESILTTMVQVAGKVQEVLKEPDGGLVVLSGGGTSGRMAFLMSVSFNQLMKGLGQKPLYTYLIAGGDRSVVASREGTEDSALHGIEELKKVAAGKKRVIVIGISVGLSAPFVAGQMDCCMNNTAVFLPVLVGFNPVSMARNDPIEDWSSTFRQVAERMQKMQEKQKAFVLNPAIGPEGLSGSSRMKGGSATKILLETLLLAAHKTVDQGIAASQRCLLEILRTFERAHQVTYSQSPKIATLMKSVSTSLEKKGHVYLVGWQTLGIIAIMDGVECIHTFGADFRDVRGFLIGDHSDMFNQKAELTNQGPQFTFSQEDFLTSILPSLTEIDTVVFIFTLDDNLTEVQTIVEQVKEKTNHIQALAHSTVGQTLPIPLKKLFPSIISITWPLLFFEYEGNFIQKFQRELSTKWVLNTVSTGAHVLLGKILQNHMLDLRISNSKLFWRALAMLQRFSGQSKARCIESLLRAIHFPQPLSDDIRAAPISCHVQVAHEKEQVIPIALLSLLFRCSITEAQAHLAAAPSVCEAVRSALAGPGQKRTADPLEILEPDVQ
Chain of Nuclear receptor ROR-gamma (Homo sapiens) (P51449 whole entry, looked up): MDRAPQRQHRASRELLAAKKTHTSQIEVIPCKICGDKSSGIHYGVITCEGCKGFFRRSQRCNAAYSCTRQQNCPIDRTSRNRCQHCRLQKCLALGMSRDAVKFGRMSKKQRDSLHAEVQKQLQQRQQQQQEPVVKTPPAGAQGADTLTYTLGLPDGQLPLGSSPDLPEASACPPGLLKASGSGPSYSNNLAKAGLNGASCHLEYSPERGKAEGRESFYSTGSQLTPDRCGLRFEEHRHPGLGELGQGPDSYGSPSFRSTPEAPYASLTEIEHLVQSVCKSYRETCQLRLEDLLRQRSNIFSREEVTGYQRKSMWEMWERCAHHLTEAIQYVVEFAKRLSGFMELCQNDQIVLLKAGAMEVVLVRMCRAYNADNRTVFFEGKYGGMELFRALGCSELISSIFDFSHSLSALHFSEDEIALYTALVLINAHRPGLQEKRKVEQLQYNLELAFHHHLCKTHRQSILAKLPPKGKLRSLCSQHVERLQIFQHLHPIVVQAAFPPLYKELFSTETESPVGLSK
Chain of Tyrosine-protein kinase Yes (Homo sapiens) (P07947 whole entry, looked up): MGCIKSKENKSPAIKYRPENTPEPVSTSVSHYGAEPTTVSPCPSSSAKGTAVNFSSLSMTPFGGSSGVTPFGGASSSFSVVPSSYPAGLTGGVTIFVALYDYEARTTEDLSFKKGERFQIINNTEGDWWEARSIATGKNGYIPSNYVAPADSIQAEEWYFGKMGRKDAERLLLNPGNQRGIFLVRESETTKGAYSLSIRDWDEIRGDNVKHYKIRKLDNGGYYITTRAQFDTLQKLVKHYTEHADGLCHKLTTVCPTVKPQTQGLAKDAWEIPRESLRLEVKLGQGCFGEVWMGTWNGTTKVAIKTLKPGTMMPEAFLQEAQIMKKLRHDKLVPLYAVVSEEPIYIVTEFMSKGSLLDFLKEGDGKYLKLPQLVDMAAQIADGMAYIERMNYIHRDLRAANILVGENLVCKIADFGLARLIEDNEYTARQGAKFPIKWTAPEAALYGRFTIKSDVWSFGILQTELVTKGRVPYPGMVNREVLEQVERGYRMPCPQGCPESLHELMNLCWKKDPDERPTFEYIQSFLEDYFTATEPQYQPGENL

Turning to `CC1=C(C)C(=O)C(CCCCC#CCCCC#CCO)=C(C)C1=O`, the Potency result in assay [1], in assay [3] and in assay [7] was “inactive” throughout. Also, the result in assay [2], in assay [4], in [5] and in [6] was inactive.

With `NC(=Nc1ccccc1)Nc1ccccc1`, the outcome in [8] and in assay [13] was inactive. The Potency result in assay [9] and in assay [12] was “inactive” each time. Besides, the Potency in assay [10] was 12.6 µM (active). Further, the max response was -2.99% and 6.68% in [11]; 5.26% and -9.95% in assay [14].

Regarding `COC(=O)[C@H]1[C@H]2C[C@@H]3c4[nH]c5cc(OC)ccc5c4CCN3C[C@H]2C[C@@H](OC(=O)c2cc(OC)c(OC)c(OC)c2)[C@@H]1OC`, the results for the Potency in assay [15] and in assay [16] were 21.1 µM (active) and 26.6 µM (active), respectively. The result in [8], in assay [2], in assay [4], in assay [17], in assay [5] and in assay [6] was inactive. For the same molecule, the activation in assay [10] is 3.95% and 8.69%. Moreover, the max response in assay [11] is 4.44% and 8.97%; in assay [18], -16.7% and -9.72%. The Potency entry in assay [3] and in [7] was “inactive” throughout.

Consider `NC(=O)N1c2ccccc2C=Cc2ccccc21`, for which the outcome in assay [8], in assay [2], in [4], in assay [17], in assay [13] and in assay [5] was inactive. Moreover, in assay [6], the result was inactive. For the same molecule, the activation in [10] was 0.886% and -3.46%. For the same molecule, the max response in assay [11] was -1.1% and -0.275%; in assay [18], -1.67% and -8.32%; in assay [14], -9.6% and 15.5%. Also, the Potency entry in assay [12], in assay [1] and in assay [7] was “inactive” each time.

For the molecule `Cc1ccc(S(=O)(=O)NC(=O)NN2CCCCCC2)cc1`, in assay [10], the activation was 10.4%. Further, the max response in assay [11] is -0.39%; in assay [18], 1.34%. Besides, the molecule was classed as inactive in assay [2], in [4], in assay [5] and in assay [6]. For the same molecule, the Potency entry in assay [7] was “inactive”.

Take `Cc1cc(C)c(/C=C2\C(=O)Nc3ccccc32)[nH]1`: the Potency in assay [19] is 1.37 µM (active). The molecule was classed as inactive in assay [20], in [2], in [4], in [5] and in assay [6]. The Potency entry in [1], in assay [3] and in assay [7] was “inactive” each time. In addition, the max response in assay [14] was -7.62% and 20.5%.

For the molecule `CCCCNc1ccc(C(=O)OCCN(C)C)cc1`, the Potency entry in [1], in assay [3] and in assay [7] was “inactive” throughout. Moreover, the call in assay [2], in assay [4], in assay [5] and in assay [6] was inactive.

Regarding `CC(=O)Nc1nnc(S(N)(=O)=O)s1`, in assay [10], the activation is -1.84%. Besides, the max response in [11] is -2.77%; in assay [18], 1.81%; in [14], 9.9% and 9.69%. In addition, the call in assay [2], in [17], in assay [5] and in [6] was inactive. In assay [7], the Potency entry was “inactive”.
